Reference: PubChem BioAssay AID2061324 (National Center for Advancing Translational Sciences (NCATS), 2025)
Records with an inconclusive call do not appear. Calls of active or inactive are those of the source. The call rests on the fitted dose curve; in most records, active means well fitted inhibition curve with a large enough effect; inconclusive means small, poorly fitted or top-dose-only effect; inactive means flat fitted curve, though single readings scatter.

Assay: Identification of antibody-drug conjugate (ADC) payloads which are substrates of ATP-binding cassette drug efflux transporters: ABCG2-HEK293-pcDNA cell line
Details: ABCG2-HEK293 transfected cells viability, CellTiter-Glo, 48 h
Text: Antibody-drug conjugates (ADCs) feature an antibody recognizing a specific protein joined to a potent toxic payload. Numerous antibody-drug conjugates have received FDA approval; however, clinical resistance arises. Resistance mechanisms include decreased expression or mutation of the antibody target, impaired payload release, or increased expression of ATP-binding cassette (ABC) efflux transporters associated with multidrug resistance. We therefore sought to characterize the interaction of ABC multidrug transporters with ADC payloads. We performed a high-throughput screen with 27 common ADC payloads using cells lines expressing ABC transporters P-glycoprotein (P-gp, encoded by ABCB1) or ABCG2 (encoded by ABCG2). Confirmatory assays were also performed using cells transfected to express P-gp, ABCG2, or MRP1 (encoded by ABCC1). Several commonly used ADC payloads were substrates of P-gp, including calicheamicin gamma1, monomethyl auristatin E, DM1, and DM4. All the pyrrolobenzodiazepines tested - SJG136, SGD-1882, SG2057, and SG3199 - were substrates of P-gp, ABCG2, and MRP1. […] These findings highlight the risk of transporter-mediated resistance with certain ADC payloads and underscore the importance of selecting payloads that evade ABC transporter recognition in future ADC development.
HEK-293 cells were transfected with empty vector (pcDNA) or vector containing the human ABCB1 (MDR-19), ABCG2 (R-5), or ABCC1 gene (MRP1) and were maintained in EMEM with 2 mg/mL G418 added to maintain transporter expression. The HeLa derivative KB-3-1 and the P-gp overexpressing KB-8-5-11 subline were maintained in DMEM; KB-8-5-11 additionally received 100 ng/mL colchicine. H460 parental cells were obtained from the Division of Cancer Treatment and Diagnosis Tumor Repository, National Cancer Institute at Frederick, MD and were cultured in RPMI. The ABCG2 expressing subline H460 MX20 was generated by selecting H460 cells in 20 nM mitoxantrone. Media in all cases was supplemented with 10% FBS and 1% penicillin-streptomycin. We explored 27 common ADC payloads, in two orthogonal, paired cell line sets-a drug selected and transfected set for each transporter--to identify substrates of the ABC transporters P-gp and ABCG2. Compounds were sourced from Levena Biopharma (San Diego, CA), Selleck Chem (Houston, TX), ChemieTek (Indianapolis, IN), or Microsource Discovery Systems (Gaylordsville, CT). Screening was performed as previously described. Briefly, cells were plated at a density of 500 cells/well in 1536 well plates with compounds added using a 1536-head pin tool (Kalypsys, San Diego CA). Cells were incubated with cytotoxic drugs and processed with CellTiter Glo reagent (Promega, Madison, WI) to determine viability after 48 hours. P-gp substrates were identified by comparing compound activity between paired sets of low-expressing (sensitive) and over-expressing (resistant) cell lines.

Structure (SMILES) | Potency
COc1cc2cc(C(=O)N3C[C@@H](CCl)c4c3cc(O)c3ccccc43)[nH]c2c(OC)c1OC | 7.5 nM (active)
CC[C@H](C)[C@@H]([C@@H](CC(=O)N1CCC[C@H]1[C@H](OC)[C@@H](C)C(=O)N[C@H](C)[C@@H](O)c1ccccc1)OC)N(C)C(=O)[C@@H](NC(=O)[C@H](C(C)C)N(C)C)C(C)C | 9.5 nM (active)
CC[C@H](C)[C@H](NC(=O)[C@H]1CCCCN1C)C(=O)N(C)[C@H](C[C@@H](OC(C)=O)c1nc(C(=O)N[C@@H](Cc2ccccc2)C[C@H](C)C(=O)O)cs1)C(C)C | 23.8 nM (active)
COc1cc2cc(c1Cl)N(C)C(=O)C[C@H](OC(=O)[C@H](C)N(C)C(=O)CCS)[C@]1(C)OC1[C@H](C)C1C[C@@](O)(NC(=O)O1)[C@H](OC)/C=C/C=C(\C)C2 (some centres not stated) | 9.5 nM (active)
COc1cc2cc(c1Cl)N(C)C(=O)C[C@H](OC(=O)[C@H](C)N(C)C(=O)CCC(C)(C)S)[C@]1(C)OC1[C@H](C)C1C[C@@](O)(NC(=O)O1)[C@H](OC)/C=C/C=C(\C)C2 (some centres not stated) | 2.4 nM (active)
COc1cc2cc(c1Cl)N(C)C(=O)C[C@H](OC(=O)C(C)C)[C@]1(C)O[C@H]1[C@H](C)[C@@H]1C[C@@](O)(NC(=O)O1)[C@H](OC)C=CC=C(C)C2 | 1.1 nM (active)
CC[C@@]1(O)C(=O)OCc2c1cc1n(c2=O)Cc2cc3ccccc3nc2-1 | 15 nM (active)
